This is a sample that favours compounds with a hit; in the whole collection about 1.5% have one here.
Polio RdRp inh – inhibitors of poliovirus RNA polymerase binding and polymerization; P03300; poliovirus polymerase elongation, fluorescence polarization; active compounds read low; % elongation, % (compound at 16.7 µg/mL); hit rate 0.66% among 150,000; in the data active = % elongation below about 90%
MenB inh – Mtb MenB enzyme inhibition | P9WNP5 | MenB enzyme assay, absorbance read-out | inhibition, % (test concentration not listed) | hit rate 0.43% among 100,000; in the data active = inhibition above about 21%, passing the limit was not always enough
Mtb MbtI inh – blocks the Mycobacterium tuberculosis siderophore enzyme MbtI | P9WFX0 | purified MbtI enzyme, fluorescence intensity read-out | inhibition, % (concentration not given with the values) | hit rate 0.89% among 100,000; in the data active = inhibition mostly above about 56%, no sharp cut-off; inactive = mostly below about 77%
Target sequence (P9WFX0 whole entry, looked up): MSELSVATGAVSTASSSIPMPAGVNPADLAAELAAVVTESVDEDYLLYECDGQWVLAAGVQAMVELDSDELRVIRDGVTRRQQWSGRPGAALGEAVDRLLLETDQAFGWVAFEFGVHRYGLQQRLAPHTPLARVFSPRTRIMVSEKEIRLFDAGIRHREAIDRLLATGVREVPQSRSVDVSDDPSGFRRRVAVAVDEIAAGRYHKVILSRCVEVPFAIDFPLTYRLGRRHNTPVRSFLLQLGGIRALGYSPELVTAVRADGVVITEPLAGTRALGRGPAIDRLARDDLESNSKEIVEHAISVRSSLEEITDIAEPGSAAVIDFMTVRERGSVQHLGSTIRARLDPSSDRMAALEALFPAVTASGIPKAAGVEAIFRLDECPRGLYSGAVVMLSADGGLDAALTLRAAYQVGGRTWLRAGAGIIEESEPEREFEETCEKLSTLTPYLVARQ
Starred values were filed as active, the others as inactive.

How did S=c1[nH]nc(SCc2cccs2)s1 do in these assays?
Polio RdRp inh: 98; MenB inh: 3; Mtb MbtI inh: 102*

How did O=C1CCC(C(=O)Nc2ccc(S(=O)(=O)NCc3ccco3)cc2)=NN1 do in these assays?
Polio RdRp inh: 101; MenB inh: -6; Mtb MbtI inh: 14

What do the screens show for `COc1ccc(C(=O)Nc2nc3c(s2)Cc2cc(OC)ccc2-3)cc1`?
Polio RdRp inh: 67*

How did CCN(Cc1ccccc1)S(=O)(=O)c1ccc2c(c1)oc(=O)n2C do in these assays?
Polio RdRp inh: 101; MenB inh: -12; Mtb MbtI inh: 3

How did O=C(Cn1cnc2ccccc21)Nc1ccc2c(c1)OCCO2 do in these assays?
Polio RdRp inh: 101; Mtb MbtI inh: -2

How did CC(=O)Nc1ccc(NC(=O)c2oc3c(c2C)-c2nn(Cc4ccccc4Cl)cc2CC3)cc1 do in these assays?
Polio RdRp inh: 105

How did COc1ccc(OC)c(CNC(=O)CSc2c3c(nc4cc(Cl)ccc24)CCCC3)c1 do in these assays?
Polio RdRp inh: 74*

How did Cc1ccc(C(=O)C2CCN(C(=O)Cc3ccccc3)CC2)cc1 do in these assays?
Polio RdRp inh: 100; MenB inh: -5; Mtb MbtI inh: -4

What do the screens show for `CSc1nc(-c2ccco2)nn1C(=O)c1ccccc1`?
Polio RdRp inh: 103; MenB inh: -3; Mtb MbtI inh: 20

Results for COc1ccc(NC(=O)c2nc(S(C)(=O)=O)ncc2N(Cc2ccc(C)cc2)Cc2ccco2)cc1Cl ?
Polio RdRp inh: 114

What do the screens show for `CC(C)c1ccc(NC(=O)CSC2=Nc3ccccc3C3=NC(CCC(=O)NCc4ccco4)C(=O)N23)cc1` (stereo not given)?
Polio RdRp inh: 108

What do the screens show for `O=C(CC1C(=O)Sc2[nH]c(=O)sc21)c1ccc(F)cc1` (stereo not given)?
Polio RdRp inh: 55; MenB inh: 59*; Mtb MbtI inh: 85*

How did Cn1c(C(C#N)C(=O)c2cccs2)nc2ccccc21 (stereo not given) do in these assays?
Polio RdRp inh: 92; Mtb MbtI inh: 99

Results for C/C(=N\N)c1cc(C(=O)NN)c(=O)[nH]c1C ?
Polio RdRp inh: 101; MenB inh: 10; Mtb MbtI inh: 5

How did CN1CCN(C(=S)c2cccc(OCc3ccccc3)c2)CC1 do in these assays?
Polio RdRp inh: 101; MenB inh: -11; Mtb MbtI inh: 33

What do the screens show for `c1ccc(-n2nnnc2SCCSc2nnnn2-c2ccccc2)cc1`?
Mtb MbtI inh: -7

Results for O=S(=O)(c1ccccc1)c1ccc2c(c1)Sc1ccccc1N2 ?
Polio RdRp inh: 101; MenB inh: -21; Mtb MbtI inh: 0

Results for CC(=O)c1c(C)n(-c2cccc(C)c2)c2ccc(OC(=O)COc3ccccc3)cc12 ?
Polio RdRp inh: 106

Results for O=C(NC1CCCC1)c1ccc2ncsc2c1 ?
Polio RdRp inh: 106; MenB inh: 3; Mtb MbtI inh: 3

How did N#Cc1ccc(CSc2nc3ccccc3c(=O)[nH]2)cc1 do in these assays?
Polio RdRp inh: 99; MenB inh: -14; Mtb MbtI inh: 53*

What do the screens show for `O=C(NCc1nnc(SCC(=O)N2CCOCC2)o1)c1ccccc1`?
Polio RdRp inh: 98; MenB inh: 12; Mtb MbtI inh: 5

Results for CN(C(=S)NCc1ccc2c(c1)OCO2)C1CCS(=O)(=O)C1 (stereo not given) ?
Polio RdRp inh: 88*; MenB inh: -1; Mtb MbtI inh: 84*

How did COc1cc(NS(=O)(=O)c2c(C)oc3c(F)c(F)c(F)c(F)c23)cc(OC)c1OC do in these assays?
Polio RdRp inh: 105; MenB inh: 3; Mtb MbtI inh: -14

How did Cc1ccc(/C=C/C2=CC(=C(C#N)C#N)CC(C)(C)C2)o1 do in these assays?
Polio RdRp inh: 151; MenB inh: -36; Mtb MbtI inh: 15

Results for CCOC(=O)c1s/c(=N/N=C(C)C)n(C)c1C ?
Polio RdRp inh: 102; MenB inh: -15; Mtb MbtI inh: 56*

What do the screens show for `Cc1ccc(S(=O)(=O)N(C)C)cc1`?
Polio RdRp inh: 101; Mtb MbtI inh: -4

How did CCOc1ccc(S(=O)(=O)Nc2ccccc2C(=O)Nc2nn[nH]n2)cc1 do in these assays?
Polio RdRp inh: 104; MenB inh: 0; Mtb MbtI inh: -34

What do the screens show for `O=C(O)CCC(=O)N1CCCCC1`?
Polio RdRp inh: 98; MenB inh: 24; Mtb MbtI inh: 5

What do the screens show for `c1csc(NC2CCCCC2)n1`?
Polio RdRp inh: 101

How did CCNC(=S)N1CCN(S(=O)(=O)c2ccc(Cl)cc2)CC1 do in these assays?
Polio RdRp inh: 99; MenB inh: 0; Mtb MbtI inh: -19

Results for Fc1ccc(C(c2nnnn2C2CCCC2)N(Cc2ccccc2)Cc2ccco2)cc1 (stereo not given) ?
Polio RdRp inh: 103; MenB inh: 5; Mtb MbtI inh: -7

Results for C1CCN(SN2CCCCC2)CC1 ?
Polio RdRp inh: 78*; MenB inh: -67

How did O=C1C=CC(=O)C(Sc2nnnn2-c2ccccc2)=C1 do in these assays?
Polio RdRp inh: 99; MenB inh: -3; Mtb MbtI inh: 102*

What do the screens show for `CCCCC1CCC(CCCC(C)CCC(=O)O)CC1` (stereo not given)?
Polio RdRp inh: 89*

How did CSc1ccc(C=C2C(=O)c3ccccc3C2=O)cc1 do in these assays?
Polio RdRp inh: 103; Mtb MbtI inh: 24

What do the screens show for `COc1ccc(Cc2nnc(-c3ccc(C)cc3)o2)cc1OC`?
Polio RdRp inh: 103; MenB inh: -20; Mtb MbtI inh: -4

How did O=C(O)c1ccccc1Nc1ccc(SC(F)F)cc1 do in these assays?
Polio RdRp inh: 106; MenB inh: -24; Mtb MbtI inh: 64

How did O=c1[nH]c(CN2CCOCC2)nc2ccccc12 do in these assays?
Polio RdRp inh: 70*; MenB inh: -13; Mtb MbtI inh: -1

How did O=C(O)Cn1c(=O)oc2cc(Cl)ccc21 do in these assays?
Polio RdRp inh: 99; MenB inh: -6; Mtb MbtI inh: 1

How did Cc1ccc(/C=C/C2=Cc3c(sc(N)c3C#N)C(C)(C)C2)o1 do in these assays?
Polio RdRp inh: 104; MenB inh: -42; Mtb MbtI inh: 89*

Results for Cc1[nH]c(-c2ccc(F)cc2)cc1C(=O)N(C)Cc1ccco1 ?
Polio RdRp inh: 104; MenB inh: -28; Mtb MbtI inh: -72

Results for COc1cc(-c2ccc(/C=C3\SC(=N)N(c4nccs4)C3=O)o2)c(OC)cc1Cl ?
Polio RdRp inh: 113; MenB inh: -29; Mtb MbtI inh: 56*

How did CC1CCc2onc(C(=O)N3CCN(c4ccc(Cl)cc4)CC3)c2C1 (stereo not given) do in these assays?
Polio RdRp inh: 113

What do the screens show for `CN(C)CCNc1ncnc2sc(-c3ccccc3)cc12`?
Polio RdRp inh: 87*; MenB inh: -9; Mtb MbtI inh: 106

Results for CCN(CC)C(=O)NC1CCCCCC1 ?
Polio RdRp inh: 100; MenB inh: -13; Mtb MbtI inh: -12
